Test results taken from PubChem BioAssay AID1347138 (National Center for Advancing Translational Sciences (NCATS), 2019).
Some of the results follow. A call without a number means that no potency is given here. Results filed as inconclusive are left out. Active and inactive are the calls of the source. Calls follow the shape of the dose curve; as a rule, active = well fitted inhibition curve with a large enough effect; inconclusive = small, poorly fitted or top-dose-only effect; inactive = no such curve, though single readings can be large or run the other way.

Assay: qHTS of pediatric cancer cell lines to identify multiple opportunities for drug repurposing: Orthogonal 3D caspase screen for TC32 cells
Settings: TC32 3D spheroids, caspase-3/7 fluorescence imaging, 24 h; series mostly up to 30.7 µM
Source text: Drug repurposing or repositioning has been offered as a strategy for drug development in oncology programs. This approach has special potential for childhood cancers and other rare or orphan diseases, where the expected return on new drug development has been a disincentive to pharmaceuticals. […] In this project we exploit the poly-pharmacology of drugs to discover new indications via phenotypic screening of a panel of 19 well-characterized cell lines derived from solid tumors seen in children and adolescents. The goal is to identify approved drugs with previously unrecognized anticancer properties that has the potential to reveal new mechanisms and biological processes involved in carcinogenesis or drug resistance. We employed a titration-based paradigm (quantitative high-throughput screening or qHTS), where all compounds were tested at multiple concentrations for their effect on cell viability. Concentration-response curves (CRCs) were derived directly from the primary screen, and both potency and efficacy values were used to identify compounds with robust bioactivity profiles. […] These two assays will be used to validate active compounds and assess the correlation of compound's potency in 2D vs 3D cultures on selected cell lines. Assay Submitter: Nathalia J. Martinez, National Center for Advancing Translational Sciences, National Institutes of Health, Rockville, MD, USA; email: natalia.martinez@nih.gov Shen, M et al. Quantitative high-throughput phenotypic screening of pediatric cancer cell lines identifies multiple opportunities for drug repurposing. Oncotarget 2017 Dec 19;9(4):4758-4772. PMID 29435139.
The cells were obtained from University of North Carolina (UNC), Pediatric Preclinical Testing Program (PPT), and Coriell Institute (CI). qHTS apoptosis assay in 3D cultures: For the apoptosis assay, cells were assayed in phenol red-free growth media at a density of 1,000 cells/well. Thirty microliters of cells were dispensed into 384-well, ULA, round bottom plates (Corning) using a Multidrop dispenser. Plates were spun down at 1,000 rpm for 1 min and incubated at 37 C, 5% CO2, under a humidified atmosphere for 24 hours to allow spheroid formation. Ninety-two nanoliter of compounds and controls were subsequently transferred via GNF Pintool. Plates were sealed using a breathable seal (Diversified Biotech, Dedham, MA) and incubated for 24 hours at 37C before addition of CellEvent Caspase-3/7 green detection reagent (TheremoFisher Scientific). Staurosporine at final concentrations of 3 µM was used as positive control. Spheroids were imaged using bright-field and green (EX: […]) filters and analyzed with the Celigo Tumorsphere 1+2 application software. Spheroids were first identified using bright-field segmentation, and the average fluorescent intensity of the green channel was used to quantify caspase activation as percent activity based on neutral control DMSO and positive control.

SMILES	Potency
C=C1C(=CC=C2CCC[C@]3(C)[C@@H]([C@H](C)C=C[C@H](C)C(C)C)CC[C@@H]23)C[C@@H](O)C[C@@H]1O	inactive
COC(=O)Nc1nc2ccc(Sc3ccccc3)cc2[nH]1	11400 nM (active)
COc1c(C)c2c(c(O)c1C/C=C(\C)CCC(=O)O)C(=O)OC2	inactive
CC1(C)O[C@@H]2C[C@@H]3[C@H]4C[C@@H](F)C5=CC(=O)C=C[C@]5(C)[C@@]4(F)[C@@H](O)C[C@]3(C)[C@]2(C(=O)CO)O1	inactive
CC(NCc1ccc2c(c1)nc(NC(=O)c1ccc(-c3cn[nH]c3)s1)n2CC(C)(C)O)C(C)(C)C (stereo unspecified)	1440 nM (active)
CC[C@]1(O)C[C@@H]2CN(CCc3c([nH]c4ccccc34)[C@@](C(=O)OC)(c3cc4c(cc3OC)N(C)[C@H]3[C@@](O)(C(=O)OC)[C@H](OC(C)=O)[C@]5(CC)C=CCN6CC[C@]43[C@@H]65)C2)C1	72.2 nM (active)
